# Shown are actives, neighbours in structure and some others; about 5.2% of the full set was active somewhere.
# A3A deaminase: human APOBEC3A DNA deaminase inhibition; recombinant A3A, FAM/TAMRA ssDNA deamination fluorescence; inhibition, % at 20 µM; 330,000 tested, 0.41% active;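 active = at least 40% inhibition at 20 µM here, with at most 30% in a related deaminase screen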;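 also: plate controls were A3A with DMSO for no effect and wells lacking A3A enzyme for full effect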
# NRP1-CendR mod: alters CendR peptide binding to human NRP-1; O14786; FAM-RPARPAR peptide binding to NRP-1, fluorescence polarization; inhibition, % at 25 µM; 360,000 tested, 0.85% active;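 active = inhibition or corrected inhibition above about 18%, plus a signal ratio from 0.5 to 1.5, limit read from the data, passing the limit was not always enough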
# ALR H2O2 inh: human ALR oxidase inhibition via reduced H2O2; AID 485317; purified ALR, DTT oxidation, H2O2 HRP-luminol luminescence; P55789; 290,000 tested, 3.8% active; inhibition, % (test concentration not listed);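 active = mean replicate inhibition above about 79%, with every replicate also reaching it, limit read from the data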
# Target sequence (P55789 whole entry, looked up): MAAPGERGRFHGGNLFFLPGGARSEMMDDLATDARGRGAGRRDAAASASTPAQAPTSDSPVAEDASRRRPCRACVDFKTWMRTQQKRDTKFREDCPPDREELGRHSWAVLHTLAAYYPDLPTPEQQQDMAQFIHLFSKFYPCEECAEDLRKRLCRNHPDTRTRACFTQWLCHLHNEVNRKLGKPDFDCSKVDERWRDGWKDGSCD
# CR mimetic SO: lowers age-related superoxide in aged yeast cells | S. cerevisiae aged cells, superoxide DHE fluorescence; hits give low values | superoxide response (% of plate mean), % at 10 µM | 330,000 tested, 0.18% active | AID 2690;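 active = superoxide response under a set limit, about three screen SD below normal, cut at about 65% in these data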;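 also: yeast aged for seven days with compound at 30 °C before DHE staining; 100% = average MFI of all compound-treated wells on the plate with controls excluded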
# A3G deaminase: blocks human APOBEC3G single-stranded DNA deamination | Q9HC16 | recombinant A3G, ssDNA deamination FAM/TAMRA fluorescence | inhibition, % at 20 µM | 330,000 tested, 0.28% active;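 active = inhibition of at least 40% at 20 µM, with no more than 30% in the related APOBEC3A deaminase screen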;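 also: plate controls were DMSO wells with A3G for no effect and wells lacking A3G enzyme for full effect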
# Target sequence (Q9HC16 whole entry, looked up): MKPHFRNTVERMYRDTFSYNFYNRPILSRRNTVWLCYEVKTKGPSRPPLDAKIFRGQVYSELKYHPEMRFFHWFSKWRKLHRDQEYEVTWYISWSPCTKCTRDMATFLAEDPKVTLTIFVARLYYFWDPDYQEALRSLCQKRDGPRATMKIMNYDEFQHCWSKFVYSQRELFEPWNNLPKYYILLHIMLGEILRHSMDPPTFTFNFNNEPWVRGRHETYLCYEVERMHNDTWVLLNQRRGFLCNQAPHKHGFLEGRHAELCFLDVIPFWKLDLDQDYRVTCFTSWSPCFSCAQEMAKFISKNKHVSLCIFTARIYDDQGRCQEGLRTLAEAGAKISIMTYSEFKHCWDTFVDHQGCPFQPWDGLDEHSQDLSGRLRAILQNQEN
# M18AAP inhibitor: blocks P. falciparum M18 aspartyl aminopeptidase; recombinant PfM18AAP, H-Glu-NHMec fluorogenic cleavage; inhibition, % at 7.35 µM; 290,000 tested, 1.2% active; AID 1822;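 active = inhibition above the campaign mean inhibition over all tested compounds plus 3 SD, cut at about 28% in these data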;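 also: 0% = plate median of test compound wells and 100% = 2 mM ZnCl2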
# Numbers without * were called inactive; x = not tested or not shown.
SMILES,A3A deaminase,NRP1-CendR mod,ALR H2O2 inh,CR mimetic SO,A3G deaminase,M18AAP inhibitor
COc1cc2c(cc1OC)CN(C(=O)/C=C/c1ccc(F)cc1)CC2,-3,10,-1,101,-12,1
CSc1cccc(NC(=O)CC(C)n2ccnc2)c1 (stereo not drawn),2,4,x,97,-4,-18
CCOc1cc(/C=C/c2ccc3cccc([N+](=O)[O-])c3n2)ccc1O,-3,-2,94*,97,-5,10
CCOc1ccc(NC(=O)CSC(N)=O)cc1,-3,17,99*,102,-2,12
CC1=NN(C(=O)COc2ccccc2)C(O)(c2ccccc2)C1 (stereo not drawn),-5,-2,x,104,-11,12
Cc1cccc(N2CCN(C(=O)COc3cc(=O)n(C)c4ccccc34)CC2)c1C,-5,7,x,107,-8,-7
COC(CN(C)C(=O)C1CCC(CNS(=O)(=O)c2ccccc2)CC1)OC (stereo not drawn),-3,2,-4,94,-8,4
NC1=NC[C@@H](Cc2ccc(O)cc2)N1CCCCC1CCCCC1,3,31*,-5,104,-2,x
CCCN1CCN(C(=O)CCc2nnc3ccc(N4CCN(c5cccc(OC)c5)CC4)nn23)CC1,-1,4,99*,101,0,-2
O=C(NC1CCCCC1)N1CCC(n2c(=O)[nH]c3ccccc32)CC1,-3,-2,-2,100,-1,x
COc1cccc2cc(-c3nnc(-c4ccccc4)o3)c(=O)oc12,-3,-8,-4,91,-6,-2
N=C1SC(CC(=O)Nc2ccc([N+](=O)[O-])cc2)C(=O)N1c1ccccc1 (stereo not drawn),-4,0,-11,104,-5,29*
CCOc1ccc(OCCn2c(=S)[nH]c3c(N)ncnc32)cc1,2,10,91*,100,-15,17
COc1ccccc1OCCNC(=O)C1CC(=O)N(Cc2ccc(C)cc2)C1 (stereo not drawn),10,13,x,100,1,x
Cc1cc2c(=O)n(C)c(SCC(=O)Nc3cccc(O)c3)nc2s1,-4,2,99*,101,-8,5
CCCCNc1c(-c2ccc(-c3ccc(C(C)=O)cc3)c(OC)c2)nc2cnccn12,-3,-46,x,102,-13,x
COc1cc(C(=O)NCCc2ccc3c(c2)OCO3)cc(OC)c1OC,x,3,x,x,x,x
COCCCNC(=S)NNC(=O)Cn1nc(C)c(Br)c1C,-8,10,51,95,-10,30*
COc1ccc(NC(=O)c2cc3cc(C)ccc3n2C)c(OC)c1,-1,-4,-9,102,-3,-3
Fc1ccc(CN2C3=NCCN3c3ccccc32)cc1,-2,2,95*,100,-1,4
Cc1ccc(COc2ccccc2C(=S)N2CCCC2)cc1,-3,19,-5,93,0,28*
O=C(C[C@H]1C=C[C@@H](NS(=O)(=O)c2ccccc2)[C@@H](CO)O1)NCc1ccc(Cl)c(Cl)c1,x,-3,x,x,x,x
O=C(CSc1nc2ccccc2s1)N1CCOCC1,-3,-1,97*,104,-5,9
CCOC(=O)C1CCN(C(=O)C2CCN(C(=O)c3ccc([N+](=O)[O-])cc3)CC2)CC1,2,24*,-2,109,0,-8
COC(=O)[C@H](C)NC(=O)Nc1ccc(S(N)(=O)=O)cc1,0,10,-4,96,-1,-2
SMILES,A3A deaminase,NRP1-CendR mod,ALR H2O2 inh,CR mimetic SO,A3G deaminase,M18AAP inhibitor
COc1ccc(N2CCN(CCNC(=O)C3CCN(S(=O)(=O)c4cccs4)CC3)CC2)cc1,-1,-4,12,96,-1,2
O=C(CSCC(=O)N1CCCCC1)Nc1nc(-c2cccs2)cs1,-1,3,96*,87,-2,-1
Cn1nc(C(F)(F)F)c(C#N)c1N1CCN(c2cccc(C(F)(F)F)c2)CC1,9,39*,x,109,2,-2
CCOC(=O)c1ccc(NC(=O)Cn2nnc3ccccc32)cc1,0,-2,-1,90,-1,4
CCN(CC)c1ccc(NC(=O)CSc2nc3nc(C)cc(C)c3c(=O)[nH]2)cc1,-1,0,x,97,-6,x
CCc1nc(N[C@@H](Cc2c[nH]c3ccccc23)C(=O)O)c2oc3ccccc3c2n1,-12,14,89*,87,-4,2
CCOC1=C2[C@@H](CN(S(=O)(=O)c3ccccc3C)[C@H]2c2ccc(Cl)cc2)[C@H]2C(=O)N(c3ccccc3)C(=O)[C@H]2C1,x,22*,x,x,x,x
COc1ccc(CCC(C)Nc2ccc(F)c(F)c2)cc1 (stereo not drawn),-4,-3,39,103,-7,3
c1ccc2[nH]c(CCCc3nc4ccccc4[nH]3)nc2c1,-6,-1,-2,99,-2,-8
CC1CC(C)CN(C(=O)c2ccc(-c3ccc([N+](=O)[O-])cc3)o2)C1 (stereo not drawn),-2,14,89*,102,3,x
CC(=O)Nc1ccc(NCc2cccs2)cc1,-12,0,95*,100,4,7
O=[N+]([O-])CC(c1ccc(F)cc1)c1c[nH]c2ccccc12 (stereo not drawn),0,0,11,105,-5,0
COc1cccc(N/C(SCc2cccc([N+](=O)[O-])c2)=C(/C#N)C(N)=O)c1,-3,-5,99*,104,-2,11
O=C(O)c1ccccc1Nc1ccc([N+](=O)[O-])cc1,x,6,9,126,x,-12
CCCCn1c(SCC(=O)NC2CCS(=O)(=O)C2)nc2ccccc2c1=O (stereo not drawn),8,-15,-15,89,0,-9
CCCCC#Cc1cncc(C(=O)N/N=C/c2cccc(OC)c2)c1,-2,38*,-3,93,-9,3
O=C(CSc1nc(=O)n(CCCN2CCOCC2)c2c1CCCC2)Nc1ccc(Cl)cc1,-1,13,96*,93,-4,x
C=CCN(CC=C)CCOc1ccc(C)cc1[N+](=O)[O-],0,-11,-2,87,-5,5
CC(C)OP(=O)(c1ccc(N(C)C)cc1)C(O)c1ccc(N(C)C)cc1 (stereo not drawn),-5,5,98*,86,-8,12
COc1ccc(C(=O)Nn2cnnc2)cc1,1,10,-7,91,-1,26
CCOC(=O)C1CCN(c2ncnc3nc[nH]c23)CC1,-2,-4,1,91,-5,5
Cc1ccccc1-n1c(=S)[nH]c2nc3c(cc2c1=O)CCCC3,-3,-15,98*,102,-7,0
Cc1ccc(NC(=O)CNC(=O)c2cccc(Cl)c2)nc1,0,-3,-4,106,-9,x
O=C(CCl)Nc1cc(-c2ccccc2)nn1-c1ccccc1,-1,2,98*,104,-4,4
CC(C)(C)c1ccc(-c2c(C(=O)O)c(C(=O)O)c3n2CSC3)cc1,8,-50,55,89,-1,6

# Compound activity: PubChem, several laboratories
